Bioassay records deposited in PubChem BioAssay by National Center for Advancing Translational Sciences (NCATS).
Pf Dd2 inh = Plasmodium falciparum Dd2 growth inhibition; P. falciparum Dd2 growth, SYBR Green, 72 h; Potency, µM (doses to about 28.9 µM), for inactives: top-dose activity, negative = inhibition, most hits filed as inhibitors; 120,000 tested, 4.3% active; AID 1347417; active means well fitted inhibition curve with a large enough effect;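 further: plate controls were DMSO vehicle for no effect and reference drug for full effect; nearly all actives have a fitted effect of over 65% in size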
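Readout: SYBR Green fluorescence, 485 nm excitation, 535 nm emission, after ~16 h lysis at 37C. Before that, Dd2-infected red cells (2.5% hematocrit) grew 72 h with compound, 29 uM top final concentration.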
Numbers without * were called inactive; i = inactive; [ ] = remark or other dose. This excerpt belongs to a sample that is enriched for hits. Potency means the concentration at half of the fitted maximal effect.

SMILES	Pf Dd2 inh
Cc1ccccc1Cn1nnc2c(=O)[nH]c(C3CCCN(C(=O)c4ccc(C(C)(C)C)cc4)C3)nc21 (configuration not stated)	8.91µM*
COc1cc(OC)cc(C(=O)N2CCC3(CC2)N(C)C(=O)CS3(=O)=O)c1	12.1%
COCC(=O)NC1CCC12CCN(C(=O)c1ocnc1C)CC2 (configuration not stated)	-4.2%
Cc1cccc(C(=O)NC(C(=O)N2CCOCC2)C2CCN(C(=O)c3ccc4c(c3)OCO4)CC2)c1 (configuration not stated)	i
O=C(O)c1ccc(-c2ccc(C(=O)O)nc2)cc1	-1.7%[44.1 µM]
COc1ccc(S(=O)(=O)c2c(O)c(C)cc(NC(=O)c3ccccc3)c2C(C)C)cc1	i
O=C(NCc1ccccn1)C1CCN(Cc2cc3n(n2)CCNC3)CC1	-7.5%
NCC(=O)N1Cc2ccccc2CC2(CCN(CC3CCNC3)C2)C1 (configuration not stated)	14.7%
COc1ccc(OC)c(NC(=O)Cn2cc(C(=O)c3ccccc3)c3ccccc32)c1	i
CNC(=O)N1CCC(C2CCN(C(=O)C3(C)CCCCC3)C2)CC1 (configuration not stated)	-15.2%
Cc1ccc(NC(=O)c2ncn(-c3ccccc3)n2)cc1Cl	9.3%
CNC(=O)[C@@H]1C[C@@H](O)CN1C1CCN(C(=O)c2cccc(OC)c2)CC1	-6.4%
O=C1NC2(CCCN(C(=O)c3ccc(C(F)(F)F)cc3)C2)COc2ccccc21 (configuration not stated)	-1.5%
Cc1ncc2c(c1CNC(=O)c1cc(F)cc(Cl)c1)CCNC2	-16.4%
O=C1CCCN1CCCN1C(=O)[C@H]2CN(Cc3ccccc3)C[C@H]2C1=O	-15.6%
CSCc1noc(CNC(=O)c2cn(CCN)nn2)n1	-2.0%
CCCn1c(C)c(CC(=O)NCCn2cccn2)c2c1CC(C)(C)CC2=O	i
CCc1ccc(S(=O)(=O)N2[C@@H]3CC[C@H]2CC(NC(=O)c2ccncc2)C3)cc1 (some centres not stated)	-11.7%
CC1CCC2(CC1)NC(=O)N(CC(=O)NCCCc1ccccc1)C2=O (configuration not stated)	26.1%
CC(C)CCN1CCCC2(CNc3ccccc3[S+](=O)([O-])N2)C1 (configuration not stated)	12.6µM*
Cc1ccc(CNC(=O)N2CCC(Oc3ncccc3C(=O)N3CCOCC3)C2)cc1 (configuration not stated)	25.7%
C[C@@]1(O)CCN(Cc2ccc(Br)o2)C[C@H]1N1CCCC1	-22.1%[5.79 µM]
COCCNC(=O)CSc1c2c(nc3cc(Cl)ccc13)CCCC2	-23.5%
CCc1nc2c(c(-c3ccc(O)cc3)n1)CN(Cc1ccccc1OC)CC2	-17.0%
COCCOC1CN(C2CCN(Cc3ccncc3)CC2)C12CCCCC2 (configuration not stated)	i
SMILES	Pf Dd2 inh
Cc1cccc(OCCc2noc(C3CCCN3C(=O)COc3ccccc3)n2)c1 (configuration not stated)	-9.5%
COCCOC1CCOC2(CCN(C(=O)c3ccccc3OC)CC2)C1 (configuration not stated)	-26.0%
C[C@]1(CO)C2CC[C@@H](O)[C@@H](CC(=O)N3CCC[C@H]3CO)[C@]2(C)CC[C@H]1OC(=O)NC1CCCCC1 (some centres not stated)	i
COc1ccccc1C(=O)N1CCC(CCOc2ccc(C)cc2)C1 (configuration not stated)	-8.5%
Cc1oc(-c2ccccc2)nc1Cn1c(=O)cc(-c2ccccc2)c2c(C)nn(C)c21	10µM*
CN1CC(=O)N(C2CCCNC2)Cc2c(NC3CCC3)ncnc21 (configuration not stated)	5.5%
COCCn1c(COc2c(C)nc(C)nc2C)nnc1C1CC(N)C1 (configuration not stated)	-18.6%
O=C(Nc1cccnc1)[C@@H]1C[C@@H](c2ccc(F)cc2)N(Cc2ccccc2)C1	7.08µM*
O=Cc1ccc(Oc2ncnc3ccccc23)cc1	-4.6%[44.1 µM]
O=C(Nc1cccc(C(F)(F)F)c1)N[C@H]1CO[C@H]2[C@@H]1OC[C@H]2OC(=O)Nc1ccccc1	-27.4%
COc1ccc(NC(=O)c2c(C)oc3ccc(O)c(CN4CCCCCC4)c23)cc1Cl	0.355µM*
CC(C)c1ccc(C2=CC(c3cccc(Cl)c3)n3c(nc4ccccc43)N2)cc1 (configuration not stated)	11.2µM*
Cc1c(CNC2CCCCCC2)c(C(=O)O)c(C)n1Cc1ccc(F)cc1	8.3%[5.79 µM]
O=C(c1ccc(OC(F)F)cc1)N1CCCC(O)(CN2CCCC2)C1 (configuration not stated)	-21.7%
O=C(c1ccccc1F)N1CCC2(CC1)CC(c1cccnc1)=NO2	12.5%
Cc1csc(NC(=O)c2cnc3c(c2)N(C(=O)Cc2ccc(C(C)C)cc2)CCC3)n1	7.08µM*
COc1ccccc1CNC[C@H]1Cn2c(-c3cccc(Cl)c3)cnc2CO1	12.6µM*
COc1ccc(C2CC(=O)c3c([nH]c(C(=O)OCc4ccccc4)c3C)C2)cc1 (configuration not stated)	-12.5%
CC1=C[C@@H](CN(C)CCO)[C@H](C(C)C)C[C@H]1Cc1nnc(-c2ccc(N(C)C)cc2)o1	2.51µM*
CC(C)c1nc2c(c(-c3ccc(O)cc3)n1)CN(Cc1cccc(C(F)(F)F)c1)CC2	2.51µM*
COc1cc(CNCCSc2nnnn2C)cc(Cl)c1OCc1ccccc1	i
CC(C)CNC(=O)c1cc(C2CC2)nc2onc(C3CCCN3)c12 (configuration not stated)	-23.5%
O=c1n(-c2ccc(C(F)(F)F)cc2)nc2n1CCN(Cc1ccccc1)C2	-4.7%
COc1cc(F)c(-c2nccn2CC(O)c2ccccc2)cc1OC (configuration not stated)	-24.1%
COCCOc1ccc2c(n1)CCN(C(=O)Nc1ccc(C)c(C)c1)C2	-21.1%
SMILES	Pf Dd2 inh
CC(C)c1ccc(NC(=O)N2CCN(c3ccc(Cl)c(Cl)c3)CC2)cc1	3.7%
COc1ccc(Cl)cc1C(=O)NCc1nnc2cc(-c3nc(C(C)C)no3)ccn12	-1.4%
Cc1cccc(C(=O)N2CCCCCCNC(=O)[C@@H]3CCCC[C@@H]32)c1	0.1%
CCc1cccc(NC(=O)Nc2csc3c2CCCC3)c1	10µM*
Cn1c([C@H]2CCN(Cc3ccccc3)C2)nc2ccccc21	i
COc1cccc(N2C(=O)NC(=NC3CCCC3)C23CCCN(CC2CCCCC2)C3)c1 (configuration not stated)	10µM*
COc1ccc(C(=O)NCCn2ccn3nc(-c4ccc(F)cc4)cc3c2=O)cn1	-3.1%
COc1cccc(C(=O)N[C@@H]2CN(c3ncccn3)C[C@H]2CN(C)C)c1	-1.5%
Cc1cccc(S(=O)(=O)N(C)CC2CCOC2)c1 (configuration not stated)	24.2%[5.79 µM]
CCOc1ccccc1CNC(=O)C1CCN(c2nnc(C)c3c(C)n(-c4ccc(C)cc4)nc23)CC1	7.08µM*
Cc1cnc(C)c(-c2cc(O)c3c(c2)CN(C(=O)C2CCNC2)CCO3)n1 (configuration not stated)	2.9%
CC(C)C(=O)N1CCC(Oc2ncccc2C(=O)N2CCCCC2)C1 (configuration not stated)	-8.7%
Cc1noc(C)c1C(=O)N1CCC2(CC1)NCCc1c2[nH]c2ccccc12	-23.6%
CCOc1ccccc1NC(=O)CN1C(=O)C(=O)c2ccccc21	157.7%[5.79 µM]
Clc1ccc(C2Cn3nnc(-c4noc(CCc5ccccc5)n4)c3CO2)cc1 (configuration not stated)	i
CCc1nc(N2CCOCC2)ncc1C(=O)O	0.2%
